# Screen size: about 48,000 compounds; about 13,000 (27%) showed an effect of 50% or more. Some of the results follow.
# System: Wolbachia pipientis
# Assay: Anti-Wolbachia Cell-Based Screen
# Type: functional
# Parameters: scale not given: in the data most compounds retested in dose-response had high values
# Settings: 5 µM
row,SMILES,Percent Effect [%]
1,Cc1c(Cl)c(C(=O)N2CC[C@H](N3CCOCC3)[C@H](CCCO)C2)nn1C,-7.195
2,CCC(Cn1ccnc1)n1cnc2scc(C)c2c1=O (stereo not given),110.7
3,CN1CCN2C[C@@H](NC(=O)c3nc4ccccc4[nH]3)C[C@H]2C1,10.91
4,Fc1cnc(N2C[C@@H](OCC3CCOCC3)[C@H]3OCCC[C@H]32)nc1.O=C(O)C(F)(F)F,83.11
5,CCc1ncnc2c1CCN(C(=O)c1ccncc1F)CC2.O=C(O)C(F)(F)F,6.56
6,CC1c2ncc(CNC(=O)C3CC3)n2CCN1Cc1ccccn1.O=C(O)C(F)(F)F.O=C(O)C(F)(F)F (stereo not given),93.52
7,CN(Cc1nc(Cc2cccc(C(F)(F)F)c2)no1)CC1CCCCO1 (stereo not given),99.9
8,Cn1cc(C(=O)N2C[C@H]3C[C@H](Oc4ccccc4)C[C@H]3C2)cn1,96.44
9,CC(C)C1CN(C(=O)Nc2cnn(CC(F)F)c2)CCO1 (stereo not given),14.22
10,CCCN(c1ccccc1C(=O)O)S(=O)(=O)c1ccc2ccccc2c1,-7.662
11,CCOc1ccc(NC(=O)Cc2cc(C)[nH]n2)cc1CO,-2.214
12,CC(=O)N1CCN(C(=O)CCc2cc(Br)cs2)CC1,-5.733
13,CN1CCC(Oc2ccc(-n3ccnc3-c3ccncc3)cc2)CC1,114.7
14,Cc1c(CN2CCc3[nH]cnc3C2C2CC2)[nH]c2ccc(F)cc12 (stereo not given),10.14
15,Cc1ccc(NC(=O)N2CCOC(C)C2)cc1Cl (stereo not given),8.105
16,COCC(=O)N1CCc2nc(-c3cnccn3)nc(O)c2C1,104.8
17,Cc1cc(C(=O)N2CC[C@H](N3CCOCC3)[C@H](CCCO)C2)c(C)n1C,-10.4
18,NC(=O)c1cc(C2CCCN(CCOCC(F)(F)F)C2)n[nH]1 (stereo not given),-1.839
19,Cn1cc(C2CCCN2Cc2csc(-c3ccsc3)n2)cn1 (stereo not given),2.773
20,CCc1ccc(C(=O)Nc2cc(N3CCNC3=O)ccc2Cl)o1,2.04
21,CN(C)[C@@H]1CCN(S(=O)(=O)C2CC2)[C@H]1Cc1ccccc1.O=C(O)C(F)(F)F,106
22,COc1ccccc1S(=O)(=O)N1CCC2(CC1)OCCCC2O (stereo not given),6.351
23,COc1cc(C)c(CNC(C)c2csc(C3CC3)n2)cc1OC (stereo not given),30.24
24,CCN(Cc1nc(C(C)C)no1)Cc1cccs1,12.81
25,CC(C)OCCS(=O)(=O)N1CCN(Cc2ccco2)CC1,-6.984
26,Cc1cnn(C2CCCN(C(=O)c3cc(-c4cccs4)n[nH]3)C2)c1 (stereo not given),-22.99
27,CN1C[C@@H]2CN(C(=O)NCc3cccc(F)c3)CCC[C@]2(C(=O)O)C1.O=C(O)C(F)(F)F,-0.5828

row,SMILES,Percent Effect [%]
1,N#Cc1ccc(N2CCN(c3cnccn3)CC2)cc1C(F)(F)F,-11.21
2,COC(=O)CCCNC(=O)COc1ccccc1C(F)(F)F,-5.238
3,CCCNC(=O)C[C@@H]1CCN(C(=O)c2cccnc2)C[C@@H]1CC,-4.226
4,O=C(Nc1ccc2c(c1)OCO2)N1CCCC1c1ccco1 (stereo not given),-0.7591
5,CCN(Cc1nc(COC)no1)Cc1cccnc1NC(=O)C(C)(C)C,-4.491
6,CC1(C(=O)N2CCOCC2)CN(Cc2c[nH]cn2)CCO1 (stereo not given),123.4
7,Cc1noc(C)c1S(=O)(=O)N1CCC(Oc2ccccn2)CC1,2.267
8,CCC1COCCN1C(=O)CNC(=O)c1ccoc1C (stereo not given),-13.26
9,O=C(O)[C@@H]1CN(C(=O)CCc2ccccn2)C[C@H]1c1ccccc1,11.77
10,CC(C)NS(=O)(=O)c1cc(C(=O)O)cc(-c2ccc3c(c2)OCCO3)c1,-21.29
11,CC(C)C(=O)NC1CCN(CCO)CC1,-14.55
12,Cc1nc(CNCc2cccnc2Oc2ccc(C)c(F)c2F)c[nH]1,-6.11
13,COc1ccc(CN2CCC(C(N)=O)CC2)cc1SC(F)(F)F,0.6878
14,CCCC(=O)N(Cc1ccncc1)C(C)CC (stereo not given),-14.56
15,COC(=O)c1cc(OCC2CCC2)cc(C(=O)N[C@H]2CC[C@H](O)CC2)c1,-10.19
16,CC(C)(C)CC(=O)NCC1CCCS1 (stereo not given),-1.096
17,Cc1cc(NC(=O)NCCc2cccnc2)n(C)n1,-22.8
18,CCc1nc(CC(=O)N2CCC(C(=O)N(CC)CC)CC2)cs1,9.803
19,Cc1ccc(S(=O)(=O)NCc2[nH]ncc2Br)cc1F,-12.16
20,Cc1cc(=O)[nH]c(=O)n1COCCOCc1ccccc1,87.63
21,CN(Cc1ncc[nH]1)CC(c1cccs1)N1CCOCC1 (stereo not given),-1.486
22,CN1CCC2(CC1)CCN(C(=O)c1onc3ccccc13)C2,92.75
23,Cc1cc(CN2CC[C@H]3OCC[C@@]3(C(=O)NCc3ccco3)C2)no1.O=C(O)C(F)(F)F,-7.292
24,Cc1cncc(C2CCCN(C(=O)c3ccc(C)[nH]c3=O)C2)n1 (stereo not given),1.082
25,CNC(=O)CN1CCC(CN(C)Cc2ccc(C)cc2C)CC1,95.31
26,O=C(C1COCCO1)N1CCN(CC(F)(F)F)c2ccccc21 (stereo not given),122.9
27,COc1ccccc1C(=O)Nc1c(C)cnn1CC1CC1,-3.808

row,SMILES,Percent Effect [%]
1,O=C(CCc1cccs1)N1CCCC(N2CCNC2=O)C1 (stereo not given),103.5
2,Cc1cc(C2CCCN(C(=O)COc3ccc(F)cc3F)C2)n[nH]1 (stereo not given),-1.844
3,Cc1cccc(CN2CCc3ncnc(N4CCCC4)c3CC2)n1.O=C(O)C(F)(F)F,88.17
4,CCCN1CCC(NC(=O)c2csc(C)c2C)CC1,2.027
5,CC(C)N1CC(C(=O)NCc2ccc(S(=O)(=O)N(C)C)cc2)CC1=O (stereo not given),136.1
6,Cc1cc(C)n(CCC2CC(=O)Nc3cc4[nH]ncc4cc32)n1 (stereo not given),5.657
7,COCC1c2c(cnn2CC2CC2)CCN1Cc1ccc(OC)cc1 (stereo not given),-7.562
8,CN(Cc1nc(Cc2cccc(C(F)(F)F)c2)no1)C(C1CC1)C1CC1,104.1
9,O=C1CCCN1CCN1CCCC(c2ccn[nH]2)C1 (stereo not given),1.781
10,Cc1ccc(C(=O)Nc2ccc3c(c2)N(C)CCN(C)C3)c(=O)[nH]1,112.4
11,Fc1cccc(C2CCCCN2Cc2nc(-c3cnccn3)no2)c1 (stereo not given),-8.906
12,Cc1ccc(NC2CCN(C(=O)c3cccn3C)CC2)nn1,4.199
13,Cc1cc(C(=O)N2CCN(c3nc4c(C(C)C)cccc4s3)CC2)no1,100.9
14,COc1ccc(CCC(=O)N2CCCCC2Cn2cccn2)cc1F (stereo not given),155.4
15,CC(C)C(C)NC(=O)Nc1ccc(CS(=O)(=O)C(C)C)cc1 (stereo not given),98.92
16,CCCNC(=O)Cn1c(-n2nc(C)cc2C)nc(CCC)cc1=O,109.3
17,c1cnc(N2CCO[C@H]3[C@H](OCCN4CCOCC4)CC[C@@H]32)nc1,4.128
18,OCCn1cc(CN2CCN(CCOc3ccccc3F)CC2)cn1,2.742
19,CCc1nc(C(=O)N2CCN(Cc3ccc(Cl)cc3)CC2)c[nH]1,7.187
20,CC(c1nnc(-c2cccs2)o1)N1CCn2c(nnc2C2CC2)C1 (stereo not given),-4.966
21,Cc1cccc(CN2C[C@@H]3COC[C@]3(CNC(=O)C3CCC3)C2)c1.O=C(O)C(F)(F)F,92.72
22,CN(Cc1cc(-c2ccccc2)no1)C1CCCN(c2cccnn2)C1 (stereo not given),-1.752
23,COc1ccccc1Oc1ncccc1CNC(=O)[C@@H](N)[C@@H](C)O,-22.34
24,COc1ccc(C(=O)N2CCCC(C)C2)cc1F (stereo not given),8.733
25,COc1ccc(CCCC(=O)N2CCCC(n3cccn3)C2)cc1 (stereo not given),8.149
26,CCOc1ccccc1CN(CC)Cc1ccc(S(=O)(=O)NC)cc1,14.99
27,CC(C)c1nsc(N2CCn3c(nnc3C(F)(F)F)C2)n1,-8.607

row,SMILES,Percent Effect [%]
1,O=C(O)C(F)(F)F.O=C1COC2(CCN(Cc3cccs3)CC2)CN1c1ccccc1,-12.07
2,CCn1ccnc1CN1CCCC1c1c(C)nn(C)c1OC (stereo not given),-25.16
3,CN(C)C(=O)COCC1C[C@@H]2OCCN(Cc3ccco3)[C@H]2C1 (stereo not given in full),-1.169
4,O=S1(=O)C[C@@H]2[C@H](C1)N(Cc1cccc(O)c1)CCN2CC1CC1,-9.844
5,Cc1cn2c(n1)CCC(NC(=O)c1ccc(CS(C)(=O)=O)o1)C2 (stereo not given),-5.623
6,CN(Cc1cnc(N)nc1)C(=O)C1CC(=O)N(Cc2ccncc2)C1 (stereo not given),-0.2602
7,COc1ccc(CNC(Cc2ccsc2)c2ccc(C)cn2)c(OC)c1 (stereo not given),101.2
8,Cc1ccc(C(=O)N2C[C@@H]3[C@@H](C2)OCC(=O)N3Cc2cccnc2)o1.O=C(O)C(F)(F)F,-3.343
9,Cc1ccccc1CN1CC[C@H](c2nnc(-c3cncn3C)o2)C1,0.6101
10,Cc1nonc1C1CCCN1C(=O)CCc1cc2n(n1)CCCNC2 (stereo not given),9.259
11,O=C(C1CCCOC1)N1CCN(CC(F)(F)F)c2ccccc21 (stereo not given),120.4
12,Cc1cnn(C2CN(c3nc(-c4ccncc4)nc4c3CCC4)C2)c1,-2.167
13,NCC(=O)N1CCCC1c1ccc(C(=O)NCc2ccoc2)s1 (stereo not given),-13.99
14,CN1CC(Nc2nc3c(cnn3-c3ccccc3)c(=O)[nH]2)CCC1=O (stereo not given),9.222
15,c1cnc(N2CCc3onc(CN4CCCC4)c3C2)cn1,88.59
16,Fc1ccc2c(c1)C(NCc1nnc3n1CCCCC3)CCCO2 (stereo not given),-5.807
17,O=C(O)CSc1nnc(-c2ccn[nH]2)n1-c1ccccc1C(F)(F)F,-29.49
18,CN(Cc1cnccn1)c1cncc(Br)c1,109.1
19,COc1cc(NC(=O)NC2CCCC2)ccc1N1CCOC1=O,8.686
20,Cc1cc(C2CCCCN2C(=O)CN2CC3(CCNCC3)OC2=O)no1 (stereo not given),-1.974
21,Cc1ccc(CNC(=O)c2nc3c(n2C)CCN(c2ncccn2)C3)o1,77.66
22,Cc1ccc(NC2CCN(C(=O)Cc3cccc(F)c3)CC2)nn1,5.367
23,O=C(c1ccc(-n2cnnc2)cc1Cl)N1CCCC2(CCNC2)C1 (stereo not given),-4.992
24,CC(CNC(=O)N1CCSCC1)Cc1cccs1 (stereo not given),19.49

# From ChEMBL document CHEMBL3988442, “University of Dundee, Small-Polar-MMV Screening Library” (2021)
